Screening results as filed in PubChem BioAssay.
In the library only some 3.1% were active in any assay of this set; here they are far more common.
ATG4B inh = ATG4B protease inhibitors, primary screen, biochemical, fluorescence, uHTS; ATG4B cleavage of LC3-PLA2, NBD-HPC fluorescence, 1 h; inhibition, % at 8.33 µM; 340,000 compounds, 0.51% hits; in the data active means inhibition above about 40%
Target sequence (Q9Y4P1 whole entry, looked up): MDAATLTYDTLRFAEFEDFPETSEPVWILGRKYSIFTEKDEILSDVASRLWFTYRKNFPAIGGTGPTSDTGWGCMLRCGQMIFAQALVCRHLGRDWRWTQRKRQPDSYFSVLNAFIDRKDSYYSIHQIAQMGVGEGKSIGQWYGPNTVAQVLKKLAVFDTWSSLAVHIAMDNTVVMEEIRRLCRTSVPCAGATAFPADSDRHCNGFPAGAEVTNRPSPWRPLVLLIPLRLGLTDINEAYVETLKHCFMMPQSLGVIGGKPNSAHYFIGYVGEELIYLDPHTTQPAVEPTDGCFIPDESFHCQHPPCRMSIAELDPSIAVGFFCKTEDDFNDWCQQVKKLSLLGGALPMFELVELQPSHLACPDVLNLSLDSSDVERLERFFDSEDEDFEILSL
UBC13 inh = UBC13 polyubiquitin chain formation inhibitors, primary screen, biochemical, TR-FRET, uHTS; inhibition, % at 20 µM; 330,000 compounds, 0.47% hits; AID 485273, 2010; Ubiquitin-conjugating enzyme E2 N (Homo sapiens), P61088; in the data active means inhibition above about 45%, passing the limit was not always enough
Target sequence (P61088 whole entry, looked up): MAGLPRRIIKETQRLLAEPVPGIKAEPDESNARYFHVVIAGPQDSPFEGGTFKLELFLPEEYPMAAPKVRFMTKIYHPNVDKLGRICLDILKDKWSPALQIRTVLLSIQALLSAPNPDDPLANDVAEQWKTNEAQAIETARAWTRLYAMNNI
PREPL inh = PREPL enzyme inhibitors, primary screen, biochemical, fluorescence polarization; Prolyl endopeptidase-like (Homo sapiens), Q4J6C6; recombinant PREPL, fluorescence polarization activity-based probe; inhibition, % at 5.96 µM; 320,000 compounds, 0.68% hits; AID 2751, 2010; in the data active means inhibition above about 43%;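 further: 0% = enzyme with DMSO and 100% = wells lacking enzyme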
MEKK2 WT-MEK5 = modulators of MEK5 binding to wildtype MEKK2, primary screen, biochemical, multiplex bead flow cytometry, Alexa488-MEK5. binding response (% of control), % at 10 µM. 290,000 compounds, 1.1% hits. Mitogen-activated protein kinase kinase kinase 2 (Homo sapiens), Q9Y2U5. AID 1531, 2009. Alexa488-MEK5 binding to MEKK2 WT; actives lie on both sides; in the data active means binding response below about 67% or above about 130%
MEKK2mut PB1 HTS = MEK5 binding signal on mutant MEKK2 PB1, primary screen, biochemical, multiplex bead flow cytometry, Alexa488-MEK5 | 290,000 compounds, 0.35% hits | percent response, % at 10 µM | Alexa488-MEK5 binding to MEKK2 mutant | AID 1530, 2009; in the data active means percent response above about 24%, passing the limit was not always enough
MEKK3 PB1 HTS = modulators of MEKK3-MEK5 PB1 binding, primary screen, biochemical, wildtype MEKK3, multiplex bead flow cytometry, Alexa488-MEK5 | bead-based flow cytometry, Alexa488-MEK5 binding to MEKK3; actives lie on both sides; 0 = blocked by unlabeled MEK5, 100 = vehicle | binding response (% of control), % at 10 µM | AID 1529, 2009 | 290,000 compounds, 1.4% hits;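 active means binding response more than 3 SD above or below the average of its plate-row segment, actives on both sides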;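 further: Alexa488 bead fluorescence after subtracting the streptavidin-only scavenger bead signal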
MEKK2wt confirm = modulators of MEK5 binding to wildtype MEKK2, confirmation, biochemical, single concentration, multiplex bead flow cytometry; Alexa488-MEK5 binding to MEKK2 WT; actives lie on both sides; AID 1892, 2009; binding response (% of control), % at 10 µM; shares compounds with MEKK3 PB1 HTS; 5,900 compounds, 2.4% hits; in the data active means binding response below about 16% or above about 210%; inactive means in between
MEKK2mut confirm = mutant MEKK2 PB1-MEK5 binding signal retest – biochemical, single concentration, multiplex bead flow cytometry, confirmation. shares compounds with MEKK3 PB1 HTS. Alexa488-MEK5 binding to MEKK2 mutant. percent response, % at 10 µM. 5,900 compounds, 2% hits; in the data active means percent response mostly above about 71%, no sharp cut-off; inactive means mostly below about 38%;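 further: higher means compound restores mutant binding toward wildtype level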
MEKK3-MEK5 inh = MEKK3 wild-type PB1 binding to MEK5, inhibitors, confirmation, biochemical, bead multiplex flow cytometry, single concentration, wildtype. shares compounds with MEKK3 PB1 HTS. Alexa488-MEK5 binding to MEKK3; hits give low values. binding response (% of control), % at 10 µM. 5,900 compounds, 1.8% hits. AID 1894, 2009;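 active means binding response below 72% of control, or above a set upper limit, though filed actives all read lower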;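 further: 100% = DMSO only wells and 0% = binding blocked by excess unlabeled MEK5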
* = called active by the depositor; [ ] = another dose, or the depositor's remark.

Results for Cc1ccc2oc(=O)n(CC(=O)OCCC(C)C)c2c1 ?
ATG4B inh: 5; UBC13 inh: 13; PREPL inh: -7; MEKK2 WT-MEK5: 71; MEKK2mut PB1 HTS: -3; MEKK3 PB1 HTS: 74*[inhibitor]; MEKK2wt confirm: 102; MEKK2mut confirm: -4; MEKK3-MEK5 inh: 101

What do the screens show for `CCCN1CCN(C(=O)C(NC(=O)c2ccco2)C(C)C)CC1` (stereo unspecified)?
ATG4B inh: 2; UBC13 inh: 1; PREPL inh: 4; MEKK2 WT-MEK5: 103; MEKK2mut PB1 HTS: 11; MEKK3 PB1 HTS: 102

What do the screens show for `C[C@@H]1CC=C[C@@H]2[C@H]1C(=O)N(Cc1ccccc1)[C@H]2c1cccc(Br)c1`?
ATG4B inh: -1

What do the screens show for `CC(C)CC(C(=O)NC1CCCC1)N(Cc1cccs1)C(=O)c1snc(C(N)=O)c1N` (stereo unspecified)?
ATG4B inh: -7; UBC13 inh: 25; PREPL inh: 7; MEKK2 WT-MEK5: 95; MEKK2mut PB1 HTS: -4; MEKK3 PB1 HTS: 103

What do the screens show for `O=C(Nc1ccc(Br)cc1)C1CCN(c2cnccn2)CC1`?
ATG4B inh: 3; UBC13 inh: 11; PREPL inh: -4; MEKK2 WT-MEK5: 100; MEKK2mut PB1 HTS: 0; MEKK3 PB1 HTS: 101

Results for CCOC(=O)[C@@H](C)N(C(=O)OC(C)(C)C)S(=O)(=O)N(Cc1ccccc1)[C@H](C(=O)OC)C(C)C ?
ATG4B inh: -4

What do the screens show for `C#CCOCCOCCOCCNc1nc(N2CCN(C(=O)[C@H]([C@@H](C)CC)n3cc(CCCN=C(N)N)nn3)CC2)nc(N2CCN(C(=O)[C@H](C)n3cc(CCCN=C(N)N)nn3)CC2)n1`?
ATG4B inh: -3; UBC13 inh: 9; PREPL inh: 29; MEKK2 WT-MEK5: 124; MEKK2mut PB1 HTS: 4; MEKK3 PB1 HTS: 104

Results for O=C(N/N=C/c1cccnc1)c1ccccc1[N+](=O)[O-] ?
ATG4B inh: -1; UBC13 inh: 0; PREPL inh: 10; MEKK2 WT-MEK5: 88; MEKK2mut PB1 HTS: -2; MEKK3 PB1 HTS: 58*[inhibitor]; MEKK2wt confirm: 99; MEKK2mut confirm: -4; MEKK3-MEK5 inh: 99

How did CCCCC(=O)Nc1ccccc1N1CCOCC1 do in these assays?
ATG4B inh: -3; UBC13 inh: -4; PREPL inh: 3; MEKK2 WT-MEK5: 99; MEKK2mut PB1 HTS: 1; MEKK3 PB1 HTS: 98

What do the screens show for `CCCCCCc1cc2cc(S(=O)(=O)c3ccc(F)cc3)c(=O)oc2cc1O`?
ATG4B inh: 36; UBC13 inh: -5; PREPL inh: -5; MEKK2 WT-MEK5: 103; MEKK2mut PB1 HTS: 0; MEKK3 PB1 HTS: 138*; MEKK2wt confirm: 105; MEKK2mut confirm: -1; MEKK3-MEK5 inh: 104

How did COc1cc(NC(=O)CC(C)S(=O)(=O)c2ccc3c(c2)NC(=O)CO3)cc(OC)c1OC (stereo unspecified) do in these assays?
ATG4B inh: 6; UBC13 inh: -3; PREPL inh: 9; MEKK2 WT-MEK5: 98; MEKK2mut PB1 HTS: 0; MEKK3 PB1 HTS: 101

What do the screens show for `C=CCN1C=C2C(=O)C(C)(OC(=O)CCC(=O)OC)C(=O)C=C2C=C1C1CC1` (stereo unspecified)?
ATG4B inh: -9; UBC13 inh: -32; PREPL inh: 20; MEKK2 WT-MEK5: 88; MEKK2mut PB1 HTS: 2; MEKK3 PB1 HTS: 85

How did CCN(CC)CCN(C(=O)c1ccc(C(=O)c2ccccc2)cc1)c1nc2c(OC)cccc2s1 do in these assays?
ATG4B inh: 12; UBC13 inh: 15; PREPL inh: 0; MEKK2 WT-MEK5: 178*; MEKK2mut PB1 HTS: 42*; MEKK3 PB1 HTS: 115; MEKK2wt confirm: 157; MEKK2mut confirm: 25; MEKK3-MEK5 inh: 108

What do the screens show for `FC(F)(F)c1cc(CCN2C(=S)NC[C@@H]2Cc2ccccc2)cc(C(F)(F)F)c1`?
ATG4B inh: -6; UBC13 inh: 10; PREPL inh: -4; MEKK2 WT-MEK5: 88; MEKK2mut PB1 HTS: 2; MEKK3 PB1 HTS: 96

How did Cc1cc(NS(=O)(=O)c2ccc(NC(=O)CSc3nnc(-c4ccco4)n3N)cc2)nc(C)n1 do in these assays?
ATG4B inh: -10; UBC13 inh: -5; PREPL inh: -2; MEKK2 WT-MEK5: 114; MEKK2mut PB1 HTS: 19; MEKK3 PB1 HTS: 99

Results for CCCCOc1ccc(Br)cc1/C(C)=N/NC1=NCCN1 ?
ATG4B inh: 1; UBC13 inh: 38; PREPL inh: 14; MEKK2 WT-MEK5: 162*; MEKK2mut PB1 HTS: 35*; MEKK3 PB1 HTS: 113; MEKK2wt confirm: 144; MEKK2mut confirm: 31; MEKK3-MEK5 inh: 105

Results for O=c1ccc2[n+]([O-])c3ccc(O)cc3oc-2c1 ?
ATG4B inh: 4; MEKK2 WT-MEK5: 50*[inhibitor]; MEKK2mut PB1 HTS: -9; MEKK3 PB1 HTS: 92; MEKK2wt confirm: 85; MEKK2mut confirm: -7; MEKK3-MEK5 inh: 89

How did CCn1c(N2CCN(C(=O)C34CC5CC(CC(C5)C3)C4)CC2)nc2ccccc21 do in these assays?
ATG4B inh: 2; UBC13 inh: 11; PREPL inh: 5; MEKK2 WT-MEK5: 0.0*[inhibitor]; MEKK2mut PB1 HTS: -15; MEKK3 PB1 HTS: 0.0*[inhibitor]; MEKK2wt confirm: 99; MEKK2mut confirm: -3; MEKK3-MEK5 inh: 98

What do the screens show for `CC1CCN(S(=O)(=O)N2CCC(C(=O)NCCC3=CCCCC3)CC2)CC1`?
ATG4B inh: 0; UBC13 inh: 10; PREPL inh: -4; MEKK2 WT-MEK5: 70; MEKK2mut PB1 HTS: -23; MEKK3 PB1 HTS: 70*[inhibitor]; MEKK2wt confirm: 101; MEKK2mut confirm: 2; MEKK3-MEK5 inh: 107
